Source: PubChem BioAssay (National Center for Advancing Translational Sciences (NCATS))
Compounds with a hit are over-represented: about 11% of the library has one in this group of screens.
PI5P4K alpha inh: blocks human PI5P4K alpha kinase activity; P48426; PI5P4Kalpha enzyme, ADP-Glo luminescence, 60 min; hits give low values; max response, %; hit rate 1.2% among 330,000; AID 652105; active = max response of -50% or lower; inconclusive = between -30% and -50%; inactive = -30% or higher; note: value at the top dose of about 77 µM; % is set by controls: 0 for no effect and ±100 for the full control effect
Target sequence (P48426 whole entry, looked up): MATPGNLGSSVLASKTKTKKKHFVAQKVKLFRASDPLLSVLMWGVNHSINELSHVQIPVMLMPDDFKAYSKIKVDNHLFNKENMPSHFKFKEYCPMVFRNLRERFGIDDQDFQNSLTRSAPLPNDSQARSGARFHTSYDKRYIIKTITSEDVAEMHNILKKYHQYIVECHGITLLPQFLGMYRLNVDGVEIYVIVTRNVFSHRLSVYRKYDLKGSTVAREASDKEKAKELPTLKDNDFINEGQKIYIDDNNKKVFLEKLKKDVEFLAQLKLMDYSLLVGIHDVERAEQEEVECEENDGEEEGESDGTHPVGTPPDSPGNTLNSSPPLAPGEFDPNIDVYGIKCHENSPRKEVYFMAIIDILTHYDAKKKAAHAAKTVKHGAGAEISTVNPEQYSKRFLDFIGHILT
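Luminescence from ADP-Glo served as readout of PI5P4Kalpha activity in a qHTS format. Reaction: enzyme, substrate, compound, ATP at 5 microM final, 60 min at RT.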
L3MBTL1 inh: inhibitors of human L3MBTL1. AlphaScreen L3MBTL1–H3K9me1 peptide binding. Potency, µM (titrated, usually from 57.1 µM), for the others: top-dose activity, negative = inhibition, most hits filed as inhibitors. hit rate 0.66% among 230,000. AID 485360; note: potency is the fitted concentration of half-maximal effect; % is set by controls: 0 for no effect and ±100 for the full control effect; nearly all actives have a fitted effect of over 60% in size
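First, the protein-peptide complex forms for 30 min at room temperature (L3MBTL1 50 nM, biotinylated H3K9me1 peptide 75 nM). Next, compounds are pin-transferred and incubated 30 min. Finally, AlphaScreen beads are added and read after 30 min.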
BAZ2B block: blocks human BAZ2B | Q9UIF8 | AlphaScreen BAZ2B-H3K14Ac peptide displacement | Potency, µM (doses to about 114 µM), inactives show at the top dose activity change, negative = inhibition, most hits filed as inhibitors | hit rate 4.4% among 360,000; note: potency is the fitted concentration of half-maximal effect; % is set by controls: 0 for no effect and ±100 for the full control effect; nearly all actives have a fitted effect of over 60% in size
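BAZ2B 50 nM plus b-H3(5-23)K14Ac 50 nM, PBS pH 7.4/0.01% Tween-20, 30 min RT; compound added (max 110 uM), 30 min RT; streptavidin donor/Ni-chelate acceptor beads 10 ug/mL final, 20 min dark; AlphaScreen read.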
HP1b binding inh: HP1-beta chromodomain-methylated histone interaction inhibition | Potency, µM (doses to about 114 µM), for the others: at the top dose activity change, negative = inhibition, hits mostly inhibitors | AID 540317 | hit rate 0.56% among 390,000 | AlphaScreen HP1-beta / biotin-H3K9me3 peptide binding | P83916; note: potency is the fitted concentration of half-maximal effect; nearly all actives have a fitted effect of over 70% in size
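HP1-beta protein (50 nM final) preincubated 30 min at room temperature with biotinylated H3(1-18)K9me3 peptide (50 nM) in PBS pH 7.4, 0.01% Tween-20, then compound added for 30 min. AlphaScreen streptavidin donor/nickel chelate acceptor beads (10 ug/mL final), 30 min dark, luminescence read.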
JMJD2A Tudor inh: inhibitors of human JMJD2A Tudor domain. AlphaScreen JMJD2A-Tudor / H3K4me3 peptide binding. Potency, µM (titrated, usually from 114 µM), without a hit: top-dose activity change, negative = inhibition, actives largely listed as inhibitors. hit rate 4.4% among 390,000. AID 504339; note: potency is the fitted concentration of half-maximal effect; % is set by controls: 0 for no effect and ±100 for the full control effect; nearly all actives have a fitted effect of over 50% in size
G9a inh: inhibitors of human histone lysine methyltransferase G9a; Q96KQ7; G9a H3K9 monomethylation, AlphaScreen, 2 h; Potency, µM (top dose mostly 102 µM), for the others: at the top dose activity, negative = inhibition, usual class: inhibitors; hit rate 8.8% among 350,000; note: potency is the fitted concentration of half-maximal effect; % is set by controls: 0 for no effect and ±100 for the full control effect; nearly all actives have a fitted effect of over 75% in size
Target sequence (Q96KQ7 913-1193 limits assumed): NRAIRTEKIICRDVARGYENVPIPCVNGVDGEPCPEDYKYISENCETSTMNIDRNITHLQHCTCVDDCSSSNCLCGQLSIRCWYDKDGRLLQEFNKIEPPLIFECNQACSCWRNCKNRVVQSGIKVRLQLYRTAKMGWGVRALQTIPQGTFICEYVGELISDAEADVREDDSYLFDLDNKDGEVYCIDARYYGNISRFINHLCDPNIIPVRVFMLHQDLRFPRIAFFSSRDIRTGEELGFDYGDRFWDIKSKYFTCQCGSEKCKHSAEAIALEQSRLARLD
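G9a (20 nM) was preincubated 15 min with compound, then reacted 2 h at room temperature with 500 nM biotin-H3K9 peptide and 20 µM SAM. Monomethyl-H3K9 detected by AlphaScreen using anti-H3K9me1 antibody.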
An asterisk follows results filed as active; [ ] = another dose, or the depositor's remark. Unless noted, calls come from the whole dose curve; as a rule, active = well fitted inhibition curve with a large enough effect; inconclusive = small, poorly fitted or top-dose-only effect; inactive = no such curve, though single readings can be large or run the other way.

How did Cc1ccc(CNC(=O)c2c(O)nc3ccccn3c2=O)cc1 do in these assays?
BAZ2B block: -26%; HP1b binding inh: 57%; JMJD2A Tudor inh: 5%; G9a inh: inconclusive

What do the screens show for `CN(C)c1ccc(O)c2c1CC1CC3C(N(C)C)C(=O)C(C(N)=O)=C(O)[C@@]3(O)C(=O)C1=C2O` (stereo not given in full)?
PI5P4K alpha inh: 0; HP1b binding inh: 3%; JMJD2A Tudor inh: 8.9µM*

How did CCN(CC)S(=O)(=O)c1cccc(C(=O)N/N=C(\C)c2ccc(O)cc2O)c1 do in these assays?
PI5P4K alpha inh: -15; L3MBTL1 inh: 14µM*; BAZ2B block: 8.9µM*; HP1b binding inh: 30%; JMJD2A Tudor inh: inconclusive; G9a inh: 28%

What do the screens show for `COc1cccc(-c2csc(NC3OC(=O)c4c3ccc(OC)c4OC)n2)c1` (stereo not given)?
PI5P4K alpha inh: -4; L3MBTL1 inh: 4%; BAZ2B block: 79µM*; HP1b binding inh: 3%; JMJD2A Tudor inh: -20%

Results for COc1ccc(C(=O)Nc2ccccc2-c2nc3ccccc3s2)c(OC)c1 ?
BAZ2B block: 17%; HP1b binding inh: 58%[57 µM]; JMJD2A Tudor inh: 36%; G9a inh: 74%[59 µM]

What do the screens show for `CC1CCN(S(=O)(=O)c2ccc3c(c2)N(CC(=O)NCC(C)c2ccccc2)C(=O)CO3)CC1` (stereo not given)?
BAZ2B block: -5%; HP1b binding inh: 18%; JMJD2A Tudor inh: -21%; G9a inh: -3%[59 µM]

What do the screens show for `CC(=O)c1c(C)[nH]c(C(=O)OCC(=O)Nc2cc(Cl)ccc2[N+](=O)[O-])c1C`?
PI5P4K alpha inh: -7; L3MBTL1 inh: -11%; BAZ2B block: inconclusive; HP1b binding inh: 15%; JMJD2A Tudor inh: -15%; G9a inh: 50µM*

How did Cc1ccc(-n2c(Cc3ccccc3)nnc2SCc2nc(-c3cccs3)no2)cc1C do in these assays?
BAZ2B block: -22%; HP1b binding inh: 6%; JMJD2A Tudor inh: -28%; G9a inh: -33%[59 µM]

How did CN(C)c1ccc(O)c2c1C[C@@H]1C[C@H]3C(N(C)C)C(=O)C(C(N)=O)=C(O)[C@@]3(O)C(=O)C1=C2O (stereo not given in full) do in these assays?
G9a inh: -51%[2.33 µM]

How did Cc1ccc(C2C3=C(CC(C)(C)CC3=O)Nc3[nH]c(=S)[nH]c(=O)c32)cc1 (stereo not given) do in these assays?
PI5P4K alpha inh: -25; L3MBTL1 inh: -4%; BAZ2B block: inconclusive; HP1b binding inh: 29%; JMJD2A Tudor inh: 89µM*; G9a inh: inconclusive

What do the screens show for `CCCCNC(=S)N1CCN(C)CC1`?
PI5P4K alpha inh: 0; L3MBTL1 inh: 2%; BAZ2B block: 40µM*; HP1b binding inh: 45µM*; JMJD2A Tudor inh: 11µM*; G9a inh: 11µM*

How did N=c1c2c(-c3ccccc3)c(-c3ccccc3)n(Cc3ccco3)c2ncn1Cc1ccco1 do in these assays?
PI5P4K alpha inh: -10; L3MBTL1 inh: -27%; BAZ2B block: 25µM*; HP1b binding inh: inconclusive; JMJD2A Tudor inh: 50µM*; G9a inh: inconclusive

What do the screens show for `COc1ccc2c(c1)Oc1ncn(CCN3CCOCC3)c(=N)c1C2c1ccc(OC)c(OC)c1` (stereo not given)?
JMJD2A Tudor inh: -20%

Results for Cc1ccc(CN2CCCn3nc(C(=O)NCCc4ccc(Cl)cc4)cc3C2=O)cc1 ?
BAZ2B block: -33%; HP1b binding inh: 3%; JMJD2A Tudor inh: -13%; G9a inh: -3%[59 µM]

Results for CC1CCC(NC(=O)c2ccc3c(c2)N(Cc2cccc(Cl)c2)C(=O)c2ccccc2S3=O)CC1 (stereo not given) ?
BAZ2B block: 2%; HP1b binding inh: 1%; JMJD2A Tudor inh: -21%; G9a inh: -3%[59 µM]

Results for CC1=NN(C(N)=S)C(=O)C1N=Nc1ccccc1Cl (stereo not given) ?
PI5P4K alpha inh: -5; L3MBTL1 inh: 9%[2.29 µM]; BAZ2B block: -27%; HP1b binding inh: 27%; JMJD2A Tudor inh: -13%; G9a inh: -9%[0.501 µM]

Results for Cc1ccc(NS(=O)(=O)c2cc(C(=O)NCCCN(C)C)ccc2Cl)cc1Cl ?
PI5P4K alpha inh: 2; L3MBTL1 inh: -14%; BAZ2B block: 6%; HP1b binding inh: 34%; JMJD2A Tudor inh: -7%; G9a inh: 79µM*

What do the screens show for `COc1ccc(N2C(=O)CC(Sc3nnnn3-c3ccc(F)cc3)C2=O)cc1` (stereo not given)?
PI5P4K alpha inh: 4; L3MBTL1 inh: 20%; BAZ2B block: -22%; HP1b binding inh: 73%; JMJD2A Tudor inh: -9%; G9a inh: inconclusive

Results for Cc1oc(-c2cccc(Cl)c2)nc1CSc1nc2ncccc2[nH]1 ?
BAZ2B block: -2%; HP1b binding inh: 16%; JMJD2A Tudor inh: -17%; G9a inh: inconclusive

Results for CCC(C(=O)NCc1ccc2c(c1)CCN2C(=O)c1ccc(F)cc1)c1ccccc1 (stereo not given) ?
BAZ2B block: -5%; HP1b binding inh: -1%; JMJD2A Tudor inh: -16%; G9a inh: -1%[59 µM]

How did COC(=O)CC1C(=O)NCCN1C(=O)c1ccccc1 (stereo not given) do in these assays?
PI5P4K alpha inh: -1; BAZ2B block: 10%; HP1b binding inh: 33%; JMJD2A Tudor inh: -2%; G9a inh: 8%[12.7 µM]

How did COc1ccccc1C(=O)NC1(C(F)(F)F)C(=O)NC(C)=C1C#N (stereo not given) do in these assays?
BAZ2B block: 3%; HP1b binding inh: 26%; JMJD2A Tudor inh: -18%; G9a inh: -1%[59 µM]

How did N#Cc1cc2c(nc1SCC(N)=O)CCCCC2 do in these assays?
PI5P4K alpha inh: 1; BAZ2B block: 5%; HP1b binding inh: 55%; JMJD2A Tudor inh: -3%[57.1 µM]; G9a inh: 79µM*

Results for Clc1ccc(/C=N/N2CCCCC2)cc1 ?
PI5P4K alpha inh: 10; L3MBTL1 inh: inconclusive; BAZ2B block: -38%; HP1b binding inh: -12%; JMJD2A Tudor inh: 50µM*; G9a inh: -36%[59 µM]

How did Cc1cccc(C)c1NC(=O)Cn1c(=O)n(CCC(=O)NCc2ccc3c(c2)OCO3)c(=O)c2sccc21 do in these assays?
BAZ2B block: -34%; HP1b binding inh: 5%; JMJD2A Tudor inh: -17%; G9a inh: -4%[59 µM]

How did COc1ccc(Nc2nc(NCCN3CCOCC3)nc(Nc3ccc(OC)cc3)n2)cc1 do in these assays?
PI5P4K alpha inh: 2; BAZ2B block: 45µM*; HP1b binding inh: -9%; JMJD2A Tudor inh: inconclusive; G9a inh: inconclusive

How did COc1cccc(N=Cc2nc(-c3ccccc3)oc2OC(C)=O)c1 do in these assays?
PI5P4K alpha inh: 3; L3MBTL1 inh: 10%; BAZ2B block: -2%; HP1b binding inh: 26%; JMJD2A Tudor inh: -11%; G9a inh: 50µM*

How did Cc1cc2c(N)cccc2nn1 do in these assays?
PI5P4K alpha inh: inconclusive; BAZ2B block: 79µM*; HP1b binding inh: 5%; JMJD2A Tudor inh: -25%; G9a inh: 2.8µM*
